15-hLO inh – blocks human 15-lipoxygenase activity; Potency, µM (doses to about 57.1 µM), most hits filed as inhibitors; actives 1.4% (n = 74,000); AID 887; purified 15hLO-1, xylenol orange hydroperoxide absorbance; further: nearly all actives have a fitted effect of over 55% in size
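Readout: Fe(III)-xylenol orange absorbance, 573-to-405 nm ratio as reaction progress. Enzyme 40 nM purified human 15hLO-1, substrate 50 uM arachidonic acid, 6 min RT after 15 min compound preincubation; Hepes pH 7.5 buffer with Triton X-100.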
TSHR ag – activates the human thyroid stimulating hormone receptor | HEK293-CNG-TSHR cells (CNG channel as cAMP sensor), membrane potential dye, cAMP | Potency, µM (top dose mostly 57.1 µM), hits mostly activators | actives 0.48% (n = 73,000); active means well fitted activation curve with a large enough effect in the main read-out, with a control signal flat, not every such curve was filed as active; inconclusive means small, poorly fitted or top-dose-only effect, or a change in a side signal; inactive means no such curve, though single readings can be large or run the other way; reference of the percent scale not stated here;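 further: the control signal comes from parental cells without the receptor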
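HEK 293 cells stably expressing TSHR and a cAMP-gated CNG channel; parental CNG-only cells as counterscreen. Cells preloaded 60 min with membrane potential dye plus 100 uM RO 20-1724, then compound 30 min; fluorescence read at 590 nm.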
Casp1 inh – allosteric or competitive inhibitors of human caspase-1; Caspase-1 enzyme, Ac-WEHD-AFC fluorogenic rate; Potency, µM (top dose mostly 57.5 µM), most hits filed as inhibitors; actives 0.03% (n = 75,000)
ERK AVP inh – vasopressin-driven ERK pathway inhibition | Potency, µM (titrated, usually from 57.5 µM), usual class: inhibitors | actives 0.99% (n = 72,000) | HEK293-V1b, vasopressin-stimulated pERK AlphaScreen | AID 995; further: nearly all actives have a fitted effect of over 55% in size
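Overnight-seeded V1b-HEK293 cells in 1% FBS got compound, then vasopressin (25 nM final, 5 min, 37C), then lysis buffer. AlphaScreen detection of phospho-ERK; activity normalized to basal and full-stimulation controls.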
Casp7 inh – allosteric or competitive inhibitors of human caspase-7 | P55210 | recombinant caspase-7, Ac-DEVD-AFC fluorescence rate | Potency, µM (titrated, usually from 57.5 µM), usual class: inhibitors | actives 0.02% (n = 75,000) | AID 889; active means well fitted inhibition curve with a large enough effect in the main read-out, with a control signal flat, not every such curve was filed as active; inconclusive means small, poorly fitted or top-dose-only effect, or a change in a side signal
HEK293 cAMP ctrl – parental HEK293 cAMP activation (counter-screen). actives 2.5% (n = 73,000). Potency, µM (series often up to 57.1 µM), hits mostly activators. parental HEK293 CNG cAMP sensor, membrane potential fluorescence; further: nearly all actives have a fitted effect of over 55% in size
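Parental HEK 293 cells stably expressing a cAMP-gated CNG channel were loaded with membrane potential dye containing 100 uM RO 20-1724 for 60 min. Compound added for 30 min; depolarization read as fluorescence intensity at 590 nm.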
Of the large screens only hits and unclear results are named; the others gave an inactive call; ! = a repeat was not active. Sampled rows, rich in hits. Any-hit rate of the full collection: about 4.8%. Unless noted, the call rests on the fitted dose curve; in most records, active means well fitted curve in the direction sought with a large enough effect; inconclusive means small, poorly fitted or top-dose-only effect, or another doubt; inactive means no such curve, though single readings can be large; an effect the other way counts as inactive or inconclusive.

CCOC(=O)c1ccccc1NC(=O)Cn1c(-c2nonc2N)nc2ccccc21	TSHR ag inconclusive, HEK293 cAMP ctrl 25.1µM
CN(C)c1ccc(-c2nc(NCc3cccnc3)c3ccccc3n2)cc1	15-hLO inh 20µM, TSHR ag inconclusive
COc1ccc(C(c2nnnn2Cc2ccccc2)N2CCN(c3ccccc3)CC2)cc1 (stereo not given)	TSHR ag inconclusive, HEK293 cAMP ctrl inconclusive
O=C(/N=C1\NC(=O)C(F)(C(F)(F)F)S1)NC1CCCCC1 (stereo not given)	15-hLO inh 10µM
CC(=O)N1CCN(c2ccc(NCc3ccc(F)cc3)cc2)CC1	15-hLO inh 10µM
COc1ccc(-c2cc(N)n(S(=O)(=O)c3c(F)c(F)c(F)c(F)c3F)n2)cc1OC	TSHR ag 0.794µM, ERK AVP inh 5.01µM
COc1cccc(Cn2c(=O)c(CCc3ccccc3)nc3cnc(N4CCNCC4)nc32)c1	none
CC(=O)NC(c1ccco1)c1ccc2cccnc2c1O (stereo not given)	ERK AVP inh 16µM
O=C(CSc1nc2c(c(C(F)(F)F)n1)CCc1ccccc1-2)NCc1ccco1	TSHR ag inconclusive, HEK293 cAMP ctrl 25µM
CC(=O)Nc1cccc(C(=O)N2CCN(Cc3ccccc3)CC2)c1	none
Cc1ccccc1-c1nc(CN2CCC(C(=O)N3CCC(C(N)=O)CC3)CC2)c(C)o1	none
Cc1ccc(C)c2[nH]c(=O)c(CN(Cc3nnnn3C3CCCCC3)CC3CCCO3)cc12 (stereo not given)	TSHR ag inconclusive, HEK293 cAMP ctrl 25µM
COc1ccc(C)cc1NC(=O)CN(Cc1nnc(-c2ccc(Cl)cc2)o1)C1CCCC1	TSHR ag inconclusive, HEK293 cAMP ctrl 15.8µM
Cn1c(NC(=O)c2ccccc2Br)cc(=O)n(C)c1=O	15-hLO inh 25.1µM, Casp7 inh inconclusive (no result: Casp1 inh, ERK AVP inh)
CCOC(=O)c1c(C)oc2ccc(NS(=O)(=O)c3ccc4c5c(cccc35)C(=O)N4)cc12	15-hLO inh inconclusive, TSHR ag 25µM, ERK AVP inh inconclusive
O=S(=O)(c1ccccc1)N1CCC2(CCN(Cc3nccs3)CC2)CC1	ERK AVP inh inconclusive
OC(CCN1CCOCC1)(c1ccc(Cl)cc1)C1CCCCC1 (stereo not given)	TSHR ag inconclusive, HEK293 cAMP ctrl 15.8µM
COc1ccc(-n2c(C)nc3c(cnn3-c3ccc(C)c(C)c3)c2=O)cc1	ERK AVP inh inconclusive
O=C(Nc1ccc(CN2CCOCC2)cc1)c1cc2ccccc2o1	ERK AVP inh 25.1µM
O=C(O)CSC1CC(=O)N(c2cccc(Cl)c2)C1=O (stereo not given)	none
COc1ccccc1N(C(=O)c1snc(C(N)=O)c1N)C(C(=O)NC1CCCC1)c1ccco1 (stereo not given)	TSHR ag inconclusive, Casp1 inh inconclusive, HEK293 cAMP ctrl 1µM
COc1ccc(OC)c(S(=O)(=O)N2CCCCCC2)c1	none
O=C(c1cc(-c2cccs2)on1)N1CCc2ccccc2C1	TSHR ag inconclusive, HEK293 cAMP ctrl inconclusive
CN(C)c1ncc2nc(-c3ccc(F)cc3)c(=O)n(-c3ccccc3)c2n1	TSHR ag inconclusive, Casp7 inh inconclusive, HEK293 cAMP ctrl inconclusive (no result: Casp1 inh)
C[C@H](O)[C@@H]1C(=O)N2C(C(=O)O)=C(SCCN=CN)C[C@@H]12	none
O=C(Cc1ccccc1)Nc1nc2ccc(Cl)cc2c2nc(-c3ccco3)nn12	15-hLO inh inconclusive, TSHR ag inconclusive, HEK293 cAMP ctrl inconclusive
O=C(CSc1nnnn1C1CCCC1)N1CCCc2ccccc21	TSHR ag inconclusive, HEK293 cAMP ctrl inconclusive
CCNc1ncc2nc(-c3ccc(F)cc3)c(=O)n(-c3ccc(OC)cc3)c2n1	Casp7 inh inconclusive (no result: Casp1 inh)
COc1ccc(Cn2nnnc2CN(Cc2cc3cc(C)ccc3[nH]c2=O)C2CCCC2)cc1	TSHR ag inconclusive, HEK293 cAMP ctrl 25µM
CC(=O)c1ccc2c(c1)Nc1ccccc1S2	15-hLO inh inconclusive
Cc1ccc(S(=O)(=O)C2(C(=O)N3CCCCC3C)CC2)cc1 (stereo not given)	none
O=S(=O)(NCCOCC(F)(F)F)c1ccc2oc3ccccc3c2c1	none
CCOc1ccc(CNc2ccc(N3CCCC3)cc2)cc1	15-hLO inh 3.2µM, ERK AVP inh inconclusive
Cc1cn(S(=O)(=O)c2ccc(Br)c3ccccc23)cn1	none (no result: ERK AVP inh)

Bioassay records deposited in PubChem BioAssay by National Center for Advancing Translational Sciences (NCATS).
